Assay outcomes deposited in PubChem by National Center for Advancing Translational Sciences (NCATS).
aSyn rescue: alpha-synuclein toxicity inhibition in yeast; Yeast expressing alpha-synuclein, growth rescue, BacTiter-Glo, 24 h; Potency, µM (top dose mostly 46.1 µM), for the others: at the highest dose growth rescue (activation), most hits filed as activators; hit rate 0.14% among 370,000; AID 652106; note: % of control where 0% means no effect; nearly all actives have a fitted effect of over 65% in size
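Rescue of yeast growth: cells expressing toxic alpha-synuclein, induced in galactose at OD600 0.02, incubated with compound 24 h at 30 C. ATP luminescence quantified growth; inhibitors of toxicity appear as activators.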
Abeta rescue: restores growth of yeast expressing A-beta42 peptide; yeast expressing A-beta42, growth rescue, OD600, 48 h; response scale: 0% DMSO, 100% iron-clioquinol control; Potency, µM (series often up to 46.1 µM), most hits filed as activators; hit rate 0.063% among 410,000; AID 1347071; note: nearly all actives have a fitted effect of over 55% in size
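Yeast A-beta toxicity model in growth medium with pinned compounds, 48 h at 30 C; growth read as absorbance at 600 nm. Normalized to FeCl3/clioquinol equimolar mix (positive) and DMSO (negative).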
FUS suppressor: FUS proteinopathy suppression in yeast; Potency, µM (titrated, usually from 76.6 µM), most hits filed as activators; S. cerevisiae FUS-expressing, growth rescue, OD600, 24 h; hit rate 0.24% among 390,000; AID 1347120;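 note: plate controls were DMSO vehicle for no effect and reference control for full effect; nearly all actives have a fitted effect of over 55% in size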
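Cultures pregrown in 2.5% raffinose medium are shifted to minimal medium containing 2% galactose to express toxic FUS. Compounds are tested at several concentrations. After 24hr at 30C, growth is quantified at 600 nm absorbance.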
Mito fusion act: inhibitors of mitochondrial division or activators of mitochondrial fusion; S. cerevisiae fusion-defective mutant growth rescue, CellTiterGlo 48 h; Potency, µM (doses to about 46.1 µM), for inactives: top-dose growth rescue (activation), usual class: activators; hit rate 0.23% among 320,000; note: % of control where 0% means no effect; nearly all actives have a fitted effect of over 45% in size
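Compounds are tested for their ability to restore growth of mitochondrial fusion-defective yeast strains at non-permissive 37C in YPEG medium over 48 hours. Viability is quantified by luciferase luminescence.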
TDP-43 yeast inh: TDP-43 toxicity inhibition in yeast; AID 652104; hit rate 1.8% among 410,000; TDP-43 expressing yeast growth rescue, BacTiter-Glo, 24 h; Potency, µM (titrated, usually from 46.1 µM), inactives show top-dose growth rescue (activation), actives largely listed as activators; note: % of control where 0% means no effect; nearly all actives have a fitted effect of over 50% in size
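Readout is BacTiter-Glo luminescence of cell growth, so inhibitors register as activators. TDP-43-expressing yeast at OD600=0.02 in galactose medium, after raffinose pregrowth to mid-log, were incubated with compound for 24 hr at 30 deg C.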
* = called active by the depositor; i = inactive; ? = inconclusive; nt = no result given; [ ] = dose if it differs, or a comment. Sampled rows, rich in hits. Any-hit rate of the full collection: about 2.2%. Calls come from the whole dose curve; as a rule, active = well fitted curve in the direction sought with a large enough effect; inconclusive = small, poorly fitted or top-dose-only effect, or another doubt; inactive = no such curve, though single readings can be large; an effect the other way counts as inactive or inconclusive. Potency is the fitted concentration of half-maximal effect.

SMILES	aSyn rescue	Abeta rescue	FUS suppressor	Mito fusion act	TDP-43 yeast inh
C/C(=N\Nc1ccc([N+](=O)[O-])cc1)c1ccc(N)cc1	17%	i	nt	9%	?
O=C(c1cccc(S(=O)(=O)N2CCN(c3ccc(F)cc3)CC2)c1)N1CCCCCCC1	-2%	i	i	16µM*	?
CN1/C(=C\C(=O)c2ccco2)C(C)(C)c2ccccc21	-35%	i	i	-10%	-61%
CCC1CN(C(=O)N2CCC(C(=O)N3CCN(c4cc(C)ccc4C)CC3)CC2)c2ccccc2O1 (stereo not given)	nt	i	?	nt	22µM*
C=Cc1ccc(C2=CC(=O)C[C@H](c3ccc(OC)cc3)C2)cc1	8%	i	i	?	15%
COc1ccc(-n2nc([N+](=O)[O-])c(=NCc3ccc4c(c3)OCO4)n2O)cc1	20%	i	nt	21%	13µM*
N#Cc1cccc(C(=O)OCC(=O)NCc2ccco2)c1	-6%	i	i	2%	7%
Cc1ccc(Cn2c(C)c(C(=O)NCc3ccc4c(c3)OCO4)sc2=O)cc1	-2%	?	i	nt	25µM*
c1ccc(-c2nn3c(C4CCCCC4)nnc3s2)cc1	3%	i	i	11%	20µM*
COc1cccc(-c2nnc3sc(-c4ccccn4)nn23)c1	3%	i	i	17%	-5%
CN(C)c1ccc(/C=N\NC(=O)c2cccc(S(=O)(=O)N(C)C)c2)cc1	nt	nt	i	nt	nt
O=C(CCS(=O)(=O)c1nc(-c2ccc3c(c2)OCO3)cc(C(F)(F)F)n1)Nc1ccccc1F	nt	i	i	nt	22µM*
O=[N+]([O-])c1cccc(-c2nc(NCc3ccccc3)c3ccccc3n2)c1	-2%	i	nt	3.2µM*	9%
COc1cc(OC)c2c(c1)S(=O)(=O)C(c1ccccc1)=C2N	1%	16µM*	i	1%	5%
CCCCc1ccc(S(=O)(=O)NC(=O)C2(C)CCN2C(=O)CCc2cccs2)cc1 (stereo not given)	1%	i	i	nt	35µM*
COc1ccc(NC(=O)CSc2nnc(-c3cccs3)o2)cc1Cl	nt	nt	i	nt	nt
COc1ccc(NC(=O)N2c3ccccc3CC2C)cc1OC (stereo not given)	nt	i	i	-2%	13µM*
CCCCNC(=O)COC(=O)c1cc2c(C)nn(-c3ccccc3)c2s1	-3%	i	i	3%	-15%
S=C(NCc1ccccc1)Nc1cccc(Cl)c1	-11%	i	nt	1%	28µM*
C#CCN1C(C(=O)OC)CN(CCCCCC)CCS1(=O)=O (stereo not given)	nt	nt	i	nt	nt
COC(=O)c1oc2ccc(OC)cc2c1N	-5%	i	i	0%	-6%
O=C(CSCc1ccc(F)cc1)N1CCN(c2ccc(Cl)cc2)CC1	nt	i	?	nt	18µM*
CN(C)CC(=O)Nc1nc(-c2ccccc2)cs1	-18%	i	i	1%	6%
CCNC(=O)n1nccc1C(C)Oc1ccc(Cl)cc1 (stereo not given)	-12%	i	i	0%	11µM*
Cc1ccccc1C(=O)Nc1ccccc1C(=O)NCc1ccccc1	-14%	i	i	6%	11µM*
SMILES	aSyn rescue	Abeta rescue	FUS suppressor	Mito fusion act	TDP-43 yeast inh
CCOC(=O)N1C(=O)[C@](c2ccc(Cl)cc2)(C(C)C)N1C(=O)OCC	-16%	i	i	3%	16µM*
CCCOc1cccc(C2C(C(=O)c3cccs3)=C(O)C(=O)N2CCN2CCOCC2)c1 (stereo not given)	7%	i	i	5%	2%
CCc1nc(C)cn1S(=O)(=O)c1ccc([N+](=O)[O-])cc1	1%	i	i	3%	3%
O=c1c(Cl)c(N2CCC3(CC2)OCCO3)cnn1C12CC3CC(CC(C3)C1)C2	1%	i	i	4%	-8%
COc1cccc(CN(C)C(=O)c2ccc(N3CCCC3)c([N+](=O)[O-])c2)c1	-1%	i	i	4%	20µM*
S=C(NC1CCCCC1)NC1CC2C=CC1C2 (stereo not given)	-7%	11µM*	i	-5%	-19%[1.82 µM]
Cc1cccc2c(=O)cc(CSc3ccccc3NC(=O)c3cccc(F)c3)[nH]c12	nt	i	i	nt	13%
C#CCOCCOCCOCCNc1nc(N2CCN(C(=O)CCCCCCCCCCNC(=O)[C@H]([C@@H](C)CC)n3cc(CCCCCN)nn3)CC2)nc(N2CCN(C(=O)CCCCCCCCCCNC(=O)[C@@H]([C@H](C)O)n3cc(C)nn3)CC2)n1	-53%	i	13µM*	-6%	?
CC(=O)CSc1ncnc2sc3c(c12)CCCC3	23%	i	i	-3%	?
COC(=O)N1C(=O)[C@@](Cc2ccccc2)(c2ccccc2)N1C(=O)OC	2%	i	i	-2%	?
COc1ccc(C2=CC(=O)CC(c3ccc(OC)cc3)C2)cc1 (stereo not given)	14%	i	i	?	25µM*
c1ccc(C2Nc3ccccc3C3OCCCC23)cc1 (stereo not given)	-34%	i	i	-11%	11µM*
Cc1ccc(C2OC(=O)c3ccccc32)cc1 (stereo not given)	2%	i	nt	-5%	35µM*
Cc1ccccc1Nc1c(-c2ccco2)nc2c(C)cccn12	nt	i	i	nt	?
CCC[C@H]1[C@@H](NC(=O)NCC)CC[C@@]23CCCN2C(=O)CCC[C@@H]13	nt	nt	i	nt	nt
Cc1cc(C)cc(NC(=S)NC(=O)C2CC2)c1	-1%	i	i	8%	11µM*
Clc1ccccc1OCCn1nnc2ccccc21	11%	i	i	-1%	?
COc1ccc(C(C)(O)c2nc(-c3cnc4ccccc4c3)cs2)cc1 (stereo not given)	?	i	i	nt	35µM*
COC(=O)C1=C(C)NC(C)=C(C(=O)O[C@@H]2CCCN(Cc3ccccc3)C2)[C@@H]1c1cccc([N+](=O)[O-])c1	3%	i	i	nt	1%
C=CCNC(=O)/C(C#N)=C/c1cc(Br)ccc1OC	-1%	i	i	-4%	11µM*
CC(Sc1ccc2ccccc2n1)C(=O)O (stereo not given)	-17%	i	i	5%	11µM*
C=CCNC(=O)c1nc2ccccc2s1	-5%	i	i	-2%	9%
OC(c1ccccc1)(c1ccccc1)C1CCN(CCCOc2ccc(OC(F)(F)F)cc2)CC1	nt	nt	i	nt	nt
COc1ccc(N2CCN(c3nc4c(c(=O)n(C)c(=O)n4C)n3Cc3ccccc3)CC2)cc1	15%	i	?	?	14%
Cc1csc(NC(=O)CCCSc2nc3ccccc3s2)n1	8%	i	i	?	?
O=C(c1ccc(Cl)cc1)c1oc2ccccc2c1CS(=O)c1ccc(Cl)cc1 (stereo not given)	8%	i	i	5%	-14%
O=C(Nc1ccc(F)c(C(F)(F)F)c1)Nc1nnc(-c2ccncc2)s1	nt	nt	i	nt	nt
